# Screening data: PubChem BioAssay, National Center for Advancing Translational Sciences (NCATS)
# KB-3-1 tox = KB-3-1 parental cell cytotoxicity; KB-3-1 viability, CellTiter-Glo ATP luminescence, 72 h; AID 1347075; 400,000 tested, 1.4% active; Potency, µM (titrated, usually from 46.1 µM), hits mostly cytotoxic; note: % is set by controls: 0 for no effect and ±100 for the full control effect; nearly all actives have a fitted effect of over 60% in size
#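 Parental KB-3-1 adenocarcinoma cells in phenol-red-free DMEM with 10% FBS were pin-treated with compounds at several concentrations, incubated 72 h at 37 °C, and viability read by CellTiter-Glo luminescence; concentration-effect curves were fitted after normalization.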
# SW480 rerep = DNA re-replication induction in SW480 cells | AID 624297 | Potency, µM (highest dose often 46.1 µM), for the others: top-dose re-replication activation, hits mostly activators | SW480 DNA re-replication, Hoechst DNA content imaging, 48 h | 340,000 tested, 1.8% active; note: % of control where 0% means no effect; nearly all actives have a fitted effect of over 55% in size
#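 Image-based read-out: total Hoechst fluorescence of nuclei (405 nm excitation, 500-530 nm emission), with hits raising the fraction of high-intensity nuclei. SW480 colon cells incubated 48 hr with compounds at 37 C.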
# MCF10A rereplic = induces DNA re-replication in MCF 10a normal breast cells; MCF 10A DNA re-replication, Hoechst nuclear intensity, 48 h; Potency, µM (top dose mostly 46.1 µM), without a hit: top-dose activity, positive = re-replication, hits mostly activators; 350,000 tested, 2.9% active; AID 624296; note: % of control where 0% means no effect; nearly all actives have a fitted effect of over 50% in size
# HT1080 IDH1KD tx = HT-1080 IDH1 knockdown cell toxicity (counter line); 360,000 tested, 2% active; AID 686971; Potency, µM (highest dose often 46.1 µM), for inactives: at the top dose activity, negative = toxicity, most hits filed as cytotoxic; HT-1080 IDH1 knockdown viability, ATP luminescence, 48 h;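 note: 0% = DMSO wells and -100% = cell-free medium wells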
#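 Knockdown cells (IDH1KD HT-1080) received compounds 2 h after plating at 750 cells/well and were kept 48 h at 37 °C in 5% FBS RPMI. A CellTiter-Glo luminescence read gave % activity for curve fitting.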
# KB-V1 cytotox = KB-V1 MDR subline cytotoxicity. KB-V1 MDR cells viability, CellTiter-Glo, 72 h. Potency, µM (doses to about 46.1 µM), most hits filed as cytotoxic. 400,000 tested, 3.4% active; note: % is set by controls: 0 for no effect and ±100 for the full control effect; nearly all actives have a fitted effect of over 60% in size
#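 KB-V1 cells (P-gp-expressing MDR subline of KB-3-1) in phenol-red-free DMEM with 10% FBS were exposed to library compounds over a concentration series for 72 h at 37 degrees C. Viability read by CellTiter-Glo luminescence; concentration-effect curves fitted after normalization.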
# HT1080-NT tox = kills 2HG-producing HT-1080-NT fibrosarcoma cells; HT-1080-NT fibrosarcoma viability, CellTiter-Glo ATP luminescence, 48 h; Potency, µM (titrated, usually from 46.1 µM), without a hit: top-dose activity, negative = less viability, hits mostly cytotoxic; 360,000 tested, 1.6% active; AID 686970;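 note: NT is the 2HG producing partner of a matched IDH1 knockdown line; 0% = DMSO-treated cells and -100% = media-only wells without cells; nearly all actives have a fitted effect of over 55% in size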
#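 HT-1080-NT; 750 cells/well; 5% FBS RPMI; 48 h compound, 37 degrees C; CellTiter-Glo luminescence; curve fitting and curve-class assignment.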
# An asterisk follows results filed as active; i = inactive; ? = inconclusive; nt = not tested or not shown; [ ] = dose if it differs, or a comment. A selection: hits, their analogues and other compounds. The true share with any hit is near 8%. Calls come from the whole dose curve; as a rule, active = well fitted curve in the direction sought with a large enough effect; inconclusive = small, poorly fitted or top-dose-only effect, or another doubt; inactive = no such curve, though single readings can be large; an effect the other way counts as inactive or inconclusive. Potency is the fitted concentration of half-maximal effect.
SMILES,KB-3-1 tox,SW480 rerep,MCF10A rereplic,HT1080 IDH1KD tx,KB-V1 cytotox,HT1080-NT tox
Cn1cc(C(=O)NC2CCCCC2)c(=O)c2cc(S(=O)(=O)N3CCCC3)ccc21,i,-2%,-2%,13%,9.2µM*,0%
O=C(NC(NC(=S)Nc1ccccc1Cl)C(Cl)(Cl)Cl)c1cccc(Cl)c1 (configuration not stated),?,?,?,?,21µM*,?
CCN(CC)P(=O)(Nc1cccc(C(F)(F)F)c1)c1ccc(N(C)C)cc1NC(=O)c1ccco1 (configuration not stated),i,-1%,0.82µM*,-17%,i,-7%
Cc1ccc(Nc2nc(NCCO)c3ccccc3n2)cc1C,i,?,?,23µM*,i,23µM*
COc1ccc(C(=O)N(CCc2ccccc2)Cc2ccccc2)c(OC)n1,?,11%,?,-4%,8.2µM*,-20%
COc1ccc(CCNC(=O)c2ccc3c(c2)N(Cc2ccccc2F)C(=O)c2ccccc2S3=O)cc1OC (configuration not stated),i,nt,nt,nt,i,nt
CC1=NN(c2nc(-c3ccccc3)cs2)C(=O)C1,i,-3%,?,14%,i,2%
Cc1c(C(=O)OCCOC(C)C)[nH]c2c1C(=O)CC(C)(C)C2,i,3%,-1%,15%,i,9%
O=C(Nc1cccc(S(=O)(=O)Nc2ccc(Cl)cc2)c1)c1cc2c(s1)CCCC2,i,-4%,?,21µM*,i,21µM*
Cc1cc(C)cc(-n2nnc(C(=O)NCc3ccc4c(c3)OCO4)c2N)c1,i,-5%,?,5%,8.2µM*,8%
O=C(CSc1nnc(Cn2nnc(-c3ccccc3)n2)n1-c1ccccc1)Nc1ccccc1,i,0%,20%,-2%,15µM*,0%
Cc1sc(NC(=O)c2ccco2)c(C(c2cccnc2)N2CCN(CCO)CC2)c1C (configuration not stated),i,-22%,26%,0%,i,-6%
CC(=O)c1cccc(NC(=O)C(C)OC(=O)c2cccc(S(=O)(=O)N3CCN(C)CC3)c2)c1 (configuration not stated),i,-8%,-1%,0%,i,13%
CCOC(=O)C1=CCN(S(=O)(=O)c2ccc(C)cc2)C1c1ccccc1 (configuration not stated),i,nt,nt,1%,i,-2%
O=C(c1[nH]ncc1-c1cccc(Br)c1)C1CO1 (configuration not stated),?,?,?,?,?,26µM*
CCc1nc2c(OCCC3CCCCC3)cccn2c1N(C)C(=O)C1CC1,i,nt,nt,?,i,?
O=C(N/C(=C/c1cccs1)C(=O)N1CCCCCC1)c1ccccc1,i,2%,14%,9%,21µM*,3%
CCCNC(=O)C/C(C)=N/NC(=O)COc1ccc(C)cc1Br,i,-5%,4%,3%,?,6%
Cc1ccc(NC(=O)C(=O)Nc2ccc(C)cn2)nc1,i,-13%,-8%,4%,i,?
COc1ccc(Nc2ccc(S(=O)(=O)N3CCCCC3)cc2[N+](=O)[O-])cc1OC,?,-2%,9%,-4%,i,-4%
COc1cc(Cl)c(C)cc1Nc1c2c(nc3ccccc13)CCC2,4.1µM*,nt,nt,nt,i,nt
CC(CCc1ccccc1)NC(=O)COC(=O)c1ccc(S(C)(=O)=O)c([N+](=O)[O-])c1 (configuration not stated),i,?,?,7.3µM*,i,16µM*
CCOC(=O)c1c(CN2CCN(CC#N)CC2)n(C)c2cc(Br)c(OC)cc12,i,?,?,21µM*,i,?
COc1ccc(C2Nc3ccccc3C(=O)N2O)cc1OC (configuration not stated),i,?,-1%,10%,15µM*,1%
Cc1nn2c(Nc3ccccc3)c3c(nc2c1-c1ccccc1)CCC3,i,-1%,?,0%,i,-1%
SMILES,KB-3-1 tox,SW480 rerep,MCF10A rereplic,HT1080 IDH1KD tx,KB-V1 cytotox,HT1080-NT tox
OC(c1ccccc1)C1CN(Cc2ccccc2)CCC1(O)c1ccccc1 (configuration not stated),i,1%,4%,-8%,23µM*,-7%
CSc1ccc(/C=N/Nc2nc(C)cc(=O)[nH]2)cc1,i,-3%,10%,1%,i,0%
O=C(NP(=O)(N1CCOCC1)N1CCOCC1)C1=C(N2CCOCC2)/C(=C\c2ccccc2)CC1,i,?,23µM*,4%,i,5%
c1ccc(-c2ccc(Oc3cc(N4CCOCC4)nc(-c4ccccc4)n3)cc2)cc1,i,-9%,-4%,-23%,i,0%[9.24 µM]
C#CCOCCOCCOCCNc1nc(N2CCN(C(=O)CCCCCCCCCCNC(=O)Cn3cc(C[C@@H](C)O)nn3)CC2)nc(N2CCN(C(=O)CCCCCCCCCCNC(=O)[C@@H]([C@H](C)CC)n3cc(CCCCCN)nn3)CC2)n1,23µM*,?,?,23µM*,i,18µM*
O=[N+]([O-])c1ccccc1OCCOCCOc1cccc2cccnc12,i,-5%,?,8%,i,1%
COCCNC(=O)/C(C#N)=C/C=C/c1ccccc1[N+](=O)[O-],i,23%,15µM*,?,?,?
CC(=O)CSc1ccc(-c2nc3ccccc3[nH]2)cn1,?,-11%[9.22 µM],4%,9.2µM*,9.2µM*,?
COc1ccccc1NC(=O)CSc1ncn(-c2ccccc2)n1,i,-4%,-4%,-1%,16µM*,-4%
O=C(Nc1cccc(NC(=O)c2ccco2)c1)c1ccc2c(c1)OCCO2,i,-9%,-7%,-2%,i,0%
Nc1ncnc(Sc2ncccn2)c1[N+](=O)[O-],3.7µM*,?,?,16µM*,?,-14%
CSc1ccc(C(=O)C2CCCN(C(=O)CCc3c(C)nn(C)c3C)C2)cc1 (configuration not stated),nt,-4%,12%,?,nt,13µM*
O=S(=O)(c1cccc(Cl)c1)N1CCSc2ccccc21,i,115%,45%,-1%,i,-1%
CN(C)S(=O)(=O)N1CCC(Oc2ccc(C(=O)N3C[C@@H]4CCC[C@H]3C4)cc2)CC1,i,4%,5%,-1%,9.2µM*,1%
C(COC1CC2CC1C1C2CC2OC21)OC1CC2CC1C1C2CC2OC21 (configuration not stated),i,-5%,?,-7%,21µM*,-7%
O=C(N/N=C/c1ccc2c(c1)OCO2)c1ccc2c(c1)OCCO2,16µM*,?,?,23µM*,i,?
Cc1c(-c2nnnn2-c2ccc(F)cc2)cnc2cc3c(cc12)OCO3,i,-14%,0%,1%,i,5%
O=C(O)Cn1nnc(-c2ccc(OCc3ccccc3Cl)cc2)n1,i,0%,7%,4%,i,-16%
